Experimental data taken from paper PMC7862700, “An all-to-all approach to the identification of sequence-specific readers for epigenetic DNA modifications on cytosine”.

Legend:
Test in all cases: DAPPL (digital affinity profiling via proximity ligation, sequencing); 10 mM Tris-HCl pH 7.5, 50 mM NaCl, 1 mM DTT, 4% glycerol, room temperature, 30 min; GST-TFs on glutathione beads, 16-mer random dsDNA library, 0.1% formaldehyde crosslink after washing; high values mean tight binding
FLI1 = target: T1, FLI1 (Homo sapiens, UniProt Q01543 1-452); details: protein: recombinant; tags: N-terminal GST; dsDNA, one strand shown
T1 sequence: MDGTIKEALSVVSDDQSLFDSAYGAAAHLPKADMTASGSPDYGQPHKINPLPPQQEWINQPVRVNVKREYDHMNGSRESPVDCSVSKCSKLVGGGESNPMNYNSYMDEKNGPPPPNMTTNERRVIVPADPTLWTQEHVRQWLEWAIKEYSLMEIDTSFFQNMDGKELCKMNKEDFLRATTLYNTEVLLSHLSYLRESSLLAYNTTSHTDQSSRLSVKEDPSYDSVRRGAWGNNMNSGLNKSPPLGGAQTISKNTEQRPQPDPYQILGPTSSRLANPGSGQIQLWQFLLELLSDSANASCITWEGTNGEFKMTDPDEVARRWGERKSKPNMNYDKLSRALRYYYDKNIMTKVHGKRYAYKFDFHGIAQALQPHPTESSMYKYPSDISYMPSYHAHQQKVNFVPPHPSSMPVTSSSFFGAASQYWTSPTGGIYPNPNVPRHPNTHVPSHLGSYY
How it was run: (§1)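 Pools of DNA-barcoded human transcription factors, expressed in yeast as GST fusions on glutathione beads and combined with a tag-only sample, were incubated with 200 nmole of a 16-mer random double-stranded DNA library. Incubation took 30 min at room temperature in Tris/NaCl/DTT/glycerol buffer and was followed by washing, 0.1% formaldehyde crosslinking, proximity ligation (BsaI/T4 ligase, 1 h, 37 °C), PCR amplification and sequencing on an Illumina NextSeq500. Binding signal is the ratio of a hexamer's read frequency for a factor to its frequency for the tag-only sample.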

ELK1 = target: T2, ELK1 (Homo sapiens, UniProt P19419 1-428); details: protein: recombinant; tags: N-terminal GST; dsDNA, one strand shown
T2 sequence: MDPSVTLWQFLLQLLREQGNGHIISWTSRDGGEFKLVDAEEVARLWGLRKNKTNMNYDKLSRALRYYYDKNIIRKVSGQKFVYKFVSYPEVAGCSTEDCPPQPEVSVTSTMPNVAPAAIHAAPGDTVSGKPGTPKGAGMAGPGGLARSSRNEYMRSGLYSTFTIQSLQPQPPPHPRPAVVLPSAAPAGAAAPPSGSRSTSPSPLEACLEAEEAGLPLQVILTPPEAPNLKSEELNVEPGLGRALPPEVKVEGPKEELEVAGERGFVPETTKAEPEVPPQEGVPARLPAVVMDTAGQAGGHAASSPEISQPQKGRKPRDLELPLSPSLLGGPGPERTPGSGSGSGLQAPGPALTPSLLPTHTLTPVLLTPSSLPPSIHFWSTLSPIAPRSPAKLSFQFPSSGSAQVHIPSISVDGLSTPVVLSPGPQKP
How it was run: as §1

GABPA = target: T3, GABPA (Homo sapiens, UniProt Q06546 1-454); details: protein: recombinant; tags: N-terminal GST; dsDNA, one strand shown
T3 sequence: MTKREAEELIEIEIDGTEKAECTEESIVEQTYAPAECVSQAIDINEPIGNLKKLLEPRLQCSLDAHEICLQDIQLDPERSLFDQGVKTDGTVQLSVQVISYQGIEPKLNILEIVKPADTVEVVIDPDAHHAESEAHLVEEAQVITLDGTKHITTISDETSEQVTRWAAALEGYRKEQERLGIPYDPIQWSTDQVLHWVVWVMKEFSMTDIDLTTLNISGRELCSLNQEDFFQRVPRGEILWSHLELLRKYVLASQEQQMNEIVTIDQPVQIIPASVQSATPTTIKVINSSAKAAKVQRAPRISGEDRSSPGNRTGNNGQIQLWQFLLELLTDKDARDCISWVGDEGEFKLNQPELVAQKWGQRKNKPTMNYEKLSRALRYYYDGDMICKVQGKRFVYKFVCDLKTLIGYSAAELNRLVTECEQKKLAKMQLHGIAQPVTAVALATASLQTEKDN
How it was run: as §1

ERG = target: T4, ERG (Homo sapiens, UniProt P11308 1-479); details: protein: recombinant; tags: N-terminal GST; dsDNA, one strand shown
T4 sequence: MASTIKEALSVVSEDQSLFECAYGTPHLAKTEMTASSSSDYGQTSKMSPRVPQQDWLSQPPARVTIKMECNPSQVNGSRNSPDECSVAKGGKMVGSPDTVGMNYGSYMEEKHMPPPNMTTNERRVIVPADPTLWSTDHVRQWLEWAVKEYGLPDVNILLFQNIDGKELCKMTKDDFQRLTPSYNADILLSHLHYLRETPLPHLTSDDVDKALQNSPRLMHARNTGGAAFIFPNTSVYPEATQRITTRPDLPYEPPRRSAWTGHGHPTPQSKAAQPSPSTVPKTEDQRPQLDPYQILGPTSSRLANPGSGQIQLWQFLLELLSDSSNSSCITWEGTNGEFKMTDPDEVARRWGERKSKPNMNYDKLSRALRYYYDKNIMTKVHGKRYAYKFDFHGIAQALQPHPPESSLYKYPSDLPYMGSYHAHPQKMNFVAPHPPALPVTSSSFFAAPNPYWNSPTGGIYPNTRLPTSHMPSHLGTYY
How it was run: as §1

ELF1 = ELF1 (Homo sapiens, UniProt P32519 1-619); details: protein: recombinant; tags: N-terminal GST; dsDNA, one strand shown
How it was run: as §1

EHF = target: T5, EHF (Homo sapiens, UniProt Q9NZC4 1-300); details: protein: recombinant; tags: N-terminal GST; dsDNA, one strand shown
T5 sequence: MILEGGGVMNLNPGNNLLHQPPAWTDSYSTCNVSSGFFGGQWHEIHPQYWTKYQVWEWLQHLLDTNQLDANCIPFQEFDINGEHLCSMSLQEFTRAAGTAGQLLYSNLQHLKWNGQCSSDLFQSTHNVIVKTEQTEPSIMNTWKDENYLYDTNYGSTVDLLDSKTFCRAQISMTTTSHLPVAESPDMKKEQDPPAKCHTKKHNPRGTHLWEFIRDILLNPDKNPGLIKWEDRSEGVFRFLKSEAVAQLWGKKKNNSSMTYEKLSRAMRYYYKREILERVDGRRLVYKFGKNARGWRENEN
How it was run: as §1

SPI1 = SPI1 (Homo sapiens, UniProt P17947 1-270); details: protein: recombinant; tags: N-terminal GST; dsDNA, one strand shown
How it was run: as §1

SPIB = SPIB (Homo sapiens, UniProt Q01892 1-262); details: protein: recombinant; tags: N-terminal GST; dsDNA, one strand shown
How it was run: as §1

ELK3 = target: T6, ELK3 (Homo sapiens, UniProt P41970 1-407); details: protein: recombinant; tags: N-terminal GST; dsDNA, one strand shown
T6 sequence: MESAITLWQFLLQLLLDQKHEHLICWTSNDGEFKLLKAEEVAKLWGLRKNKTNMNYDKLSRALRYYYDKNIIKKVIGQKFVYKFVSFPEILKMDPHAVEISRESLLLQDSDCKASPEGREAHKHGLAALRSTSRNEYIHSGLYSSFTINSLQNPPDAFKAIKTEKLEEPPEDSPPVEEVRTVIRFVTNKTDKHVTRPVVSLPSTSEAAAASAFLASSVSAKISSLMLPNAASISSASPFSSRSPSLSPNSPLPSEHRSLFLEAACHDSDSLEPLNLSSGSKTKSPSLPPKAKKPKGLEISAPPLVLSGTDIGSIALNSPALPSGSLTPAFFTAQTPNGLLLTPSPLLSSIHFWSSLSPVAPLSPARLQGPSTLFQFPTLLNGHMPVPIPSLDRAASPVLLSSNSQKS
How it was run: as §1

ETV5 = ETV5 (Homo sapiens, UniProt P41161 1-510); details: protein: recombinant; tags: N-terminal GST; dsDNA, one strand shown
How it was run: as §1

HSF1 = HSF1 (Homo sapiens, UniProt Q00613 1-529); details: protein: recombinant; tags: N-terminal GST; chain copies: 3; dsDNA, one strand shown
How it was run: as §1

SPIC = target: T7, SPIC (Homo sapiens, UniProt Q8N5J4 1-248); details: protein: recombinant; tags: N-terminal GST; dsDNA, one strand shown
T7 sequence: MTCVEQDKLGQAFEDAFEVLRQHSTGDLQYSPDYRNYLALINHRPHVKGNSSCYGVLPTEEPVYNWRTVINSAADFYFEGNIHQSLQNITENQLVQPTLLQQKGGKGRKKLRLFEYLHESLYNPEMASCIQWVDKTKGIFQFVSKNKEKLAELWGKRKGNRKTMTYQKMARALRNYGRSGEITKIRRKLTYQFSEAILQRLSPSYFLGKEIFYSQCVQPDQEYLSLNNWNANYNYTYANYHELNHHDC
How it was run: as §1

ELF4 = ELF4 (Homo sapiens, UniProt Q99607 1-663); details: protein: recombinant; tags: N-terminal GST; dsDNA, one strand shown
How it was run: as §1

ELK4 = target: T8, ELK4 (Homo sapiens, UniProt P28324-2 1-405); details: protein: recombinant; tags: N-terminal GST; dsDNA, one strand shown
T8 sequence: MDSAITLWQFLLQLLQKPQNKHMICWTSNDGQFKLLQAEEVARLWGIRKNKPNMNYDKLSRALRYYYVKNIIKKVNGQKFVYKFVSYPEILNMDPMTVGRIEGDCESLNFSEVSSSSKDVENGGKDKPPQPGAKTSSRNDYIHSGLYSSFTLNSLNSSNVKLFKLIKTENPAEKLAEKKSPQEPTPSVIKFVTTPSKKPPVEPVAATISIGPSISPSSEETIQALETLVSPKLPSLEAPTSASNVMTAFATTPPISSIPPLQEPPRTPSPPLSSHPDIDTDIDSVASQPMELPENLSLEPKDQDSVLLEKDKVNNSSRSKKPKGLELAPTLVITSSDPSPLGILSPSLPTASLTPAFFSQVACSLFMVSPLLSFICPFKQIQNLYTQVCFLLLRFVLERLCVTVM
How it was run: as §1

ETV2 = target: T9, ETV2 (Homo sapiens, UniProt O00321 1-342); details: protein: recombinant; tags: N-terminal GST; dsDNA, one strand shown
T9 sequence: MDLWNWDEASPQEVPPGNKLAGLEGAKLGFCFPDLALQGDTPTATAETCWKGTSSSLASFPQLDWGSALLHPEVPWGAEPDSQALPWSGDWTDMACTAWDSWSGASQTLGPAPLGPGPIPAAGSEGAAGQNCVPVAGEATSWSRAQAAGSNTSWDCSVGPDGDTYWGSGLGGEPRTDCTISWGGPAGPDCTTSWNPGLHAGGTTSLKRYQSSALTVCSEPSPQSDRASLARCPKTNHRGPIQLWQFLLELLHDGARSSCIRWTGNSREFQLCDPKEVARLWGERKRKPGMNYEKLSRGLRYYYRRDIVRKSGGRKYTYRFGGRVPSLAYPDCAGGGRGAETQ
How it was run: as §1

ELF3 = target: T10, ELF3 (Homo sapiens, UniProt P78545 1-371); details: protein: recombinant; tags: N-terminal GST; dsDNA, one strand shown
T10 sequence: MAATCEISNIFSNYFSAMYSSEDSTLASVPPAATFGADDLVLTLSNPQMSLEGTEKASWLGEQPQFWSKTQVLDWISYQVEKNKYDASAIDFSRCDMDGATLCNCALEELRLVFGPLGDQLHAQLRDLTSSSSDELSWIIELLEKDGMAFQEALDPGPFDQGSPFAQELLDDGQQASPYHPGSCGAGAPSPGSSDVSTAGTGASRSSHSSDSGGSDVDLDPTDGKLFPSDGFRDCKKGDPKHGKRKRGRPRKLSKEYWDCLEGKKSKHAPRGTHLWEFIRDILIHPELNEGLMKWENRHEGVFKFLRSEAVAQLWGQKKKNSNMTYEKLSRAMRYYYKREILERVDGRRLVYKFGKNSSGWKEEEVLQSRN
How it was run: as §1

CRX = CRX (Homo sapiens, UniProt O43186 1-299); details: protein: recombinant; tags: N-terminal GST; dsDNA, one strand shown
How it was run: as §1

ETV1 = ETV1 (Homo sapiens, UniProt P50549 1-477); details: protein: recombinant; tags: N-terminal GST; dsDNA, one strand shown
How it was run: as §1

Chain of CRX (O43186 whole entry): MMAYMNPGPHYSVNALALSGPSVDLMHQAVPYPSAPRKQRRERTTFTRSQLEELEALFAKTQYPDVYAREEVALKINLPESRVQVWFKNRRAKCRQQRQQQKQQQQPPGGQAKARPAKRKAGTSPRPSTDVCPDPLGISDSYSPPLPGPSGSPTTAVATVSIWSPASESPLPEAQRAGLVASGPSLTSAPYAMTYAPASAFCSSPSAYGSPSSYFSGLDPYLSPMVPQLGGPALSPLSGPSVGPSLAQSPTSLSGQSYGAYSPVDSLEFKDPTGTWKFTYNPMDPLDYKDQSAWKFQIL
Chain of SPIB (Q01892 whole entry): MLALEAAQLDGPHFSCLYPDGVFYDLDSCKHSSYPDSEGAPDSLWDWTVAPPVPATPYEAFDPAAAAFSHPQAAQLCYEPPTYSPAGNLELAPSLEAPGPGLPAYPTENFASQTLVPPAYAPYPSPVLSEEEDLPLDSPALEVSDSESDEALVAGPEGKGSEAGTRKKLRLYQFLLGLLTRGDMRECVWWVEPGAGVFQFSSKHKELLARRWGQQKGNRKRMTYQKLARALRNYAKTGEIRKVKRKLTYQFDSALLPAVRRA
Chain of ELF1 (P32519 whole entry): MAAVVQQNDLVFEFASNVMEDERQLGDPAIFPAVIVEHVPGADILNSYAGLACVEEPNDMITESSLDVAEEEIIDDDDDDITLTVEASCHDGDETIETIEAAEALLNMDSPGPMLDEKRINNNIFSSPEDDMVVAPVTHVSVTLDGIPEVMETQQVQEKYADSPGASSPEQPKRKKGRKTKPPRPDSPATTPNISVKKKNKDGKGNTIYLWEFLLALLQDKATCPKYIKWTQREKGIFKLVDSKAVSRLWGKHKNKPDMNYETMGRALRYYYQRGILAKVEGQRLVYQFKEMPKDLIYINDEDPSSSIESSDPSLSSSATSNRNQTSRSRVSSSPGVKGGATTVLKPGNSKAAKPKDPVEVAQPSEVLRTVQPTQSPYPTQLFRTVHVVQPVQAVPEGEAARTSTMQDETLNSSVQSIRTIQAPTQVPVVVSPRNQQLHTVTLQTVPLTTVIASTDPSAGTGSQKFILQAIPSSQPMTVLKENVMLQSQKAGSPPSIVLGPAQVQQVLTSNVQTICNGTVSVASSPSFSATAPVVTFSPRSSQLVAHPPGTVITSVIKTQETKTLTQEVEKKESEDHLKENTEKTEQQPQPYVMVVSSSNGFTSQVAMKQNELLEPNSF
Chain of ETV5 (P41161 whole entry): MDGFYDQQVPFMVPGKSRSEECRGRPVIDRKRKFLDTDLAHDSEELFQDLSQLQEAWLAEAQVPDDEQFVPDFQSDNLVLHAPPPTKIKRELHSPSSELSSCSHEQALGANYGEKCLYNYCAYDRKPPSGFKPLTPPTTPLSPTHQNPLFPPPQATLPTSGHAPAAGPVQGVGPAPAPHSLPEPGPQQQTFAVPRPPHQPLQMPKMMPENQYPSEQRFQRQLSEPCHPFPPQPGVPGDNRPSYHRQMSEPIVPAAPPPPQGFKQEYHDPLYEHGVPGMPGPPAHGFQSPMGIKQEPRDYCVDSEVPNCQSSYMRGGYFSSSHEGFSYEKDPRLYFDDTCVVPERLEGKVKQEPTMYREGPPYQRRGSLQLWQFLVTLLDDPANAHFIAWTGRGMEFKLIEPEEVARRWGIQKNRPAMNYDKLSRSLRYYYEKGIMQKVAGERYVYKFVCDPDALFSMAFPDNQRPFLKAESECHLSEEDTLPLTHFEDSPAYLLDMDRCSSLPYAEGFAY
Chain of ETV1 (P50549 whole entry): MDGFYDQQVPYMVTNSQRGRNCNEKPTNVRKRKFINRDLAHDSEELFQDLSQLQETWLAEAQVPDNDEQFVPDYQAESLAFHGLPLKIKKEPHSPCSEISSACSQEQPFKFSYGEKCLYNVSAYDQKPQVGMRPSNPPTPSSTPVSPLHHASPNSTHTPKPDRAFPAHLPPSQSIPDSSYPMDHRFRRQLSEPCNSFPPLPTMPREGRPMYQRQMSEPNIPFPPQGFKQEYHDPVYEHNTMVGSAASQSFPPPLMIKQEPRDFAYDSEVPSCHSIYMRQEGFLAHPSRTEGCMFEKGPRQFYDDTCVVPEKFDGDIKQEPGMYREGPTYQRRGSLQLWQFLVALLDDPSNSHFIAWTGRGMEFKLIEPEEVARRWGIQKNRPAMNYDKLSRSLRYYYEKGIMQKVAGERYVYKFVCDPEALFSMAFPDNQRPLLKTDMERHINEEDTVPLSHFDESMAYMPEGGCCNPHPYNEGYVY
Chain of ELF4 (Q99607 whole entry): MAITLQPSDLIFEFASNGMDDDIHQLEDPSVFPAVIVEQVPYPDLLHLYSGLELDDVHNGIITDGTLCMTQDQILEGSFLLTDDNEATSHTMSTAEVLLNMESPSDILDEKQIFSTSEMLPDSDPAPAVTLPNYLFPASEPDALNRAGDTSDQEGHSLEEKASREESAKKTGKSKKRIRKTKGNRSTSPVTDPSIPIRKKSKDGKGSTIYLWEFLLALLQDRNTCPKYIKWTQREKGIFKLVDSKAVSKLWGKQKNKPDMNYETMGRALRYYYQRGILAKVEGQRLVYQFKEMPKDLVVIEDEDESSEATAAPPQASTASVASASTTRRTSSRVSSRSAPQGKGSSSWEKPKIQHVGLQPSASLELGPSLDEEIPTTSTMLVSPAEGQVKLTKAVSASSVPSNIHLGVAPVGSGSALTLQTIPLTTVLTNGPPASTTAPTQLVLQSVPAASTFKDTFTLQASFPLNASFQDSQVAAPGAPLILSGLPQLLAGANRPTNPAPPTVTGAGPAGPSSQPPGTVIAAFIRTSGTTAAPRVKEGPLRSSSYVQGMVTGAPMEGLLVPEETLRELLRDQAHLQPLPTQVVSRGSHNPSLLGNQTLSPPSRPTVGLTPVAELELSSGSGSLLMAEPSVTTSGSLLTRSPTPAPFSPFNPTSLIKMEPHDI
Chain of HSF1 (Q00613 whole entry): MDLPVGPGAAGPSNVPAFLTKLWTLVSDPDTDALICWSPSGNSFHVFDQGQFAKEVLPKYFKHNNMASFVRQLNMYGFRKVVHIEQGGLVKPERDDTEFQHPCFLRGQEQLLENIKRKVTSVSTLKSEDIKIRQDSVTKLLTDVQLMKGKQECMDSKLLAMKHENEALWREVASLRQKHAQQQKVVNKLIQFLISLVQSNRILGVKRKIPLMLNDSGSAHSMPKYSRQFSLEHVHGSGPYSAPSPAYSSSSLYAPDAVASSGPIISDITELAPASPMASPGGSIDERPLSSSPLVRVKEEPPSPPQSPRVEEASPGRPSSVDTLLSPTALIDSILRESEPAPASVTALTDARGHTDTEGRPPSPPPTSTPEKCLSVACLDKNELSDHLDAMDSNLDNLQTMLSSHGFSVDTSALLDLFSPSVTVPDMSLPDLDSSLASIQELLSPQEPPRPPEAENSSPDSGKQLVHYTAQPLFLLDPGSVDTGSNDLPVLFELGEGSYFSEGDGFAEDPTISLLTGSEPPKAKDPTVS

TAGGTT was tested. Which binding signal (FLI1) did it give?
The binding signal was 1.13 fold enrichment (6-mer frequency, TF over GST control).

And the binding signal (ELK1)?
The binding signal was 1.04 fold enrichment (6-mer frequency, TF over GST control).

And the binding signal (GABPA)?
Its binding signal is 1 fold enrichment (6-mer frequency, TF over GST control).

What about the binding signal (ERG) of the same sequence?
The binding signal was 1.11 fold enrichment (6-mer frequency, TF over GST control).

What about the binding signal (ELF1) of the same sequence?
Its binding signal is 1.08 fold enrichment (6-mer frequency, TF over GST control).

What about the binding signal (EHF) of the same sequence?
The binding signal was 1.08 fold enrichment (6-mer frequency, TF over GST control).

And the binding signal (SPI1)?
The binding signal was 1.14 fold enrichment (6-mer frequency, TF over GST control).

And the binding signal (SPIB)?
Its binding signal is 1.13 fold enrichment (6-mer frequency, TF over GST control).

What about the binding signal (ELK3) of the same sequence?
The binding signal was 1.16 fold enrichment (6-mer frequency, TF over GST control).

What about the binding signal (ETV5) of the same sequence?
The binding signal was 1.13 fold enrichment (6-mer frequency, TF over GST control).

What about the binding signal (HSF1) of the same sequence?
The binding signal was 1.18 fold enrichment (6-mer frequency, TF over GST control).

And the binding signal (SPIC)?
Its binding signal is 1.16 fold enrichment (6-mer frequency, TF over GST control).

What about the binding signal (ELF4) of the same sequence?
Its binding signal is 1.09 fold enrichment (6-mer frequency, TF over GST control).

What about the binding signal (ELK4) of the same sequence?
Its binding signal is 1.12 fold enrichment (6-mer frequency, TF over GST control).

What about the binding signal (ETV2) of the same sequence?
The binding signal was 1.33 fold enrichment (6-mer frequency, TF over GST control).

What about the binding signal (ELF3) of the same sequence?
Its binding signal is 1.14 fold enrichment (6-mer frequency, TF over GST control).

What about the binding signal (CRX) of the same sequence?
Its binding signal is 1.25 fold enrichment (6-mer frequency, TF over GST control).

What about the binding signal (ETV1) of the same sequence?
Its binding signal is 1.13 fold enrichment (6-mer frequency, TF over GST control).
